Hit rate of the full screen: of about 39,000 compounds, about 3,300 (8.5%) were called active. This is one part of a sample in which actives are shown more often than they occur.

This experiment relates to HepG2. As to the kind of experiment: cytotoxicity call (relative viability < 0.9). Conditions: 10 µM.
Regarding `C[C@@H]1CCCCO[C@@H](CN(C)C(=O)Nc2cccc3ccccc23)[C@@H](C)CN([C@@H](C)CO)C(=O)c2cc(NC(=O)NC3CCCCC3)ccc2O1`, the cytotoxicity call is “inactive”.
For the molecule `C[C@@H]1CN([C@H](C)CO)C(=O)c2cc(NS(=O)(=O)c3ccc(F)cc3)ccc2O[C@@H](C)CCCCO[C@H]1CN(C)Cc1ccc2c(c1)OCO2`, the cytotoxicity call is “inactive”.
To `C[C@H]1CN([C@@H](C)CO)C(=O)Cc2cc(NC(=O)Nc3ccccc3)ccc2O[C@H]1CN(C)Cc1ccc(C(=O)Nc2ccccc2N)cc1` belongs “inactive”; to `C[C@@H]1CN([C@H](C)CO)C(=O)Cc2cc(NC(=O)c3ccncc3)ccc2O[C@H]1CN(C)Cc1ccc(-c2ccccc2)cc1`, “inactive”.
To `C[C@@H]1CCCCO[C@H](CN(C)C(=O)Nc2ccc(F)cc2)[C@@H](C)CN([C@H](C)CO)C(=O)c2cc(NC(=O)NC3CCCCC3)ccc2O1` belongs “inactive”; to `O=C(C[C@H]1C[C@H]2c3cc(NS(=O)(=O)c4ccc(F)cc4)ccc3O[C@H]2[C@@H](CO)O1)NCCc1ccccc1`, “inactive”.
Turning to `C[C@@H]1CCCCO[C@@H](CN(C)S(=O)(=O)c2cccs2)[C@H](C)CN([C@@H](C)CO)C(=O)c2cc(NC(=O)NC3CCCCC3)ccc2O1`, the cytotoxicity call is “inactive”.
The result for `C[C@@H]1CCCCO[C@@H](CN(C)C(=O)Nc2ccccc2)[C@H](C)CN([C@H](C)CO)C(=O)c2cc(NS(=O)(=O)c3ccccc3)ccc2O1` reads “inactive”.
To `C[C@@H]1CN([C@@H](C)CO)C(=O)Cc2cc(NC(=O)Nc3ccccc3)ccc2O[C@@H]1CN(C)Cc1ccc(C(=O)Nc2ccccc2N)cc1` belongs “inactive”; to `Cc1ccc(S[C@]2(C(=O)O)CC(=O)N(C3Cc4ccccc4C3)[C@@H]2c2ccc(CO)cc2I)cc1`, “inactive”; to `C#CCN1C(=O)N(C(=O)c2ccccc2)[C@@]2(COCc3ccc(OC)cc3)Oc3ccccc3[C@@H]1[C@H]2CO[Si](C)(C)C(C)(C)C`, “inactive”.
To `C[C@@H]1CCCCO[C@H](CN(C)C(=O)c2ccncc2)[C@@H](C)CN([C@H](C)CO)C(=O)c2cc(NC(=O)C3CCCCC3)ccc2O1` belongs “inactive”.
As for `C[C@@H]1CN([C@H](C)CO)C(=O)c2cccc(NS(C)(=O)=O)c2O[C@@H]1CN(C)C(=O)Nc1ccc(F)cc1`, the cytotoxicity call is “inactive”.
To `C[C@H]1CN([C@@H](C)CO)C(=O)c2cc(NS(C)(=O)=O)ccc2O[C@@H]1CN(C)S(=O)(=O)c1ccc(Cl)cc1` belongs “active”; to `COc1ccc([Si](C)(C)[C@H]2[C@H](CCO)O[C@@]3(C(=O)N(Cc4ccccc4)c4ccc(N5C(=O)COc6ccccc65)cc43)[C@@H]2C)cc1`, “active”.
To `Nc1nnc([C@H]2CCCO2)o1` belongs “inactive”; to `NC[C@H](c1ccco1)N1CCCCCC1`, “inactive”.
On to `Cl.O=c1n(CCCN2CCN(c3cccc(Cl)c3)CC2)nc2ccccn12`, for which the cytotoxicity call was “inactive”.
To `C=CCC[C@@H](Cc1ccc(F)cc1)C(=O)OC[C@H]1CCCN1C(=O)[C@@H](CC=C)CC(=O)N(CCO)Cc1ccccc1` belongs “inactive”.
On to `COc1ccccc1CNC(=O)C[C@H]1C[C@H]2c3cc(NC(=O)Cc4ccncc4)ccc3O[C@H]2[C@@H](CO)O1`, for which the cytotoxicity call is “inactive”.
Turning to `C[C@@H]1CCCCO[C@@H](CN(C)Cc2ccc(Cl)c(Cl)c2)[C@@H](C)CN([C@@H](C)CO)C(=O)c2cc(NS(=O)(=O)c3ccccc3)ccc2O1`, the cytotoxicity call is “inactive”.
Consider `C[C@H]1CN([C@@H](C)CO)S(=O)(=O)c2ccc(C#CC3CCCC3)cc2O[C@@H]1CN(C)C(=O)Cc1ccncc1`, for which the cytotoxicity call is “inactive”.
The result for `COc1nc(N)nc2c1ncn2[C@@H]1O[C@H](CO[P@@](=O)(N[C@@H](C)C(=O)OCC(C)(C)C)Oc2cccc3ccccc23)[C@@H](O)[C@@]1(C)O` reads “active”.
To `C[C@@H]1CCCCO[C@H](CN(C)Cc2ccc(Cl)c(Cl)c2)[C@@H](C)CN([C@H](C)CO)C(=O)c2cc(NC(=O)Nc3ccccc3)ccc2O1` belongs “inactive”.
The result for `C[C@H]1CN([C@@H](C)CO)C(=O)CCCn2nncc2CO[C@H]1CN(C)C(=O)c1ccc(N2CCN(C)CC2)cc1` reads “inactive”.
Take `Cc1noc(C)c1S(=O)(=O)Nc1cccc2c1O[C@H](CN(C)Cc1ccc(-c3ccccc3)cc1)[C@H](C)CN([C@@H](C)CO)C2=O`: the cytotoxicity call was “inactive”.
Take `CC(C)NC(=O)N(C)C[C@@H]1Oc2c(NC(=O)NC3CCCCC3)cccc2C(=O)N([C@H](C)CO)C[C@H]1C`: the cytotoxicity call was “inactive”.
Regarding `C[C@H](CO)N1C[C@H](C)[C@@H](CN(C)C(=O)NC2CCCCC2)OCCCC[C@H](C)Oc2ccc(NC(=O)Nc3ccc(F)cc3)cc2C1=O`, the cytotoxicity call is “inactive”.
The result for `COc1cccc(C#Cc2ccc3c(c2)O[C@H](CN(C)C(=O)c2ccccn2)[C@@H](C)CN([C@H](C)CO)S3(=O)=O)c1` reads “inactive”; that for `COC[C@@H](O)CNc1ncnc2c1CCNCC2`, “inactive”.
The result for `COC(=O)C1=C(C)NC(C)=C(C(=O)OCCCN2CCC(c3ccccc3)(c3ccccc3)CC2)[C@H]1c1cccc([N+](=O)[O-])c1` reads “active”; that for `C[C@@H]1CN([C@@H](C)CO)C(=O)c2cc(NC(=O)Cc3ccccc3)ccc2O[C@@H](C)CCCCO[C@@H]1CN(C)C(=O)Nc1cccc2ccccc12`, “active”; that for `C[C@@H](CO)N1CC[C@H](CN(C)Cc2ccc(Oc3ccccc3)cc2)Oc2c(NC(=O)c3ccncc3)cccc2C1=O`, “inactive”.
Consider `C[C@@H]1CCCCO[C@@H](CN(C)Cc2ccc(C(F)(F)F)cc2)[C@H](C)CN([C@@H](C)CO)C(=O)c2cc(NC(=O)CCC(F)(F)F)ccc2O1`, for which the cytotoxicity call was “active”.
The result for `C[C@@H]1CN([C@@H](C)CO)C(=O)Cc2cc(NC(=O)C3CCCCC3)ccc2O[C@@H]1CN(C)Cc1ccc(-c2ccccc2)cc1` reads “active”; that for `C[C@@H]1CCCCO[C@H](CN(C)CC2CC2)[C@@H](C)CN([C@H](C)CO)C(=O)c2cc(NC(=O)Cc3ccccc3)ccc2O1`, “inactive”; that for `C[C@H]1O[C@@H](O[C@H]2[C@@H](O)[C@@H](O)[C@@H](O[C@H]3CC[C@]4(C)[C@H]5CC=C6[C@H]7CC(C)(C)[C@H]8C[C@]7(C(=O)O8)[C@@H](O)C[C@]6(C)[C@@]5(C)CC[C@H]4C3(C)C)O[C@@H]2CO)[C@@H](O)[C@@H](O[C@H]2OC[C@@H](O)[C@@H](O)[C@@H]2O)[C@@H]1O`, “inactive”.
`Cc1cc(NC(=O)CSc2nnc[nH]2)no1`: the cytotoxicity call was “inactive”.
For the molecule `CC(=O)N1[C@H](CNC(=O)CN2CCOCC2)[C@@H](c2ccccc2)[C@@H]1CO`, the cytotoxicity call was “inactive”.
The result for `Cc1noc(C)c1NC(=O)Nc1ccc2c(c1)C(=O)N([C@H](C)CO)C[C@H](C)[C@@H](CN(C)C(=O)Nc1c(C)noc1C)OCCCC[C@@H](C)O2` reads “inactive”.
